# In PubChem BioAssay:
# Activity calls are given as the source filed them.
# Tests used:
# [1] = system: Plasmodium falciparum Sir2 (PF13_0152, Sir2A); experiment: pfSir2 binders on small-molecule microarrays, primary screen, biochemical, small-molecule microarray, 635 nm fluorescence (AID 1098); conditions: small-molecule microarray binding, fluorescence 635 nm; higher = more signal;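 note: score merges spot fluorescence intensity with its signal-to-noise ratio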
# [2] = small-molecule microarray binders of probe aDKK1, primary screen, biochemical, biotinylated probe, 635/667 nm fluorescence (AID 1099); conditions: higher = more signal;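 note: score merges 667nm spot fluorescence with signal to noise across triplicate slides; reference of the scale not given here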
# [3] = small-molecule microarray binders of probe aCHRDL2, primary screen, biochemical, biotinylated probe, 635/667 nm fluorescence (AID 1100); conditions: higher = more signal
# [4] = splicing luciferase reporter signal modulators, primary screen, spliceosome inhibition project, cell-based, HEK293, splice +/- reporter (AID 1101); conditions: luminescence, 24 h, higher = more signal, called active from +8 up or from −8 down;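 note: HEK293 cells carrying a splicing-competent luciferase reporter gene; test concentration not given here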
# [5] = target: Fibroblast growth factor 10 (Homo sapiens) (UniProt O15520); experiment: FGF10 binders on small-molecule microarrays, primary screen, biochemical, small-molecule microarray, 635 nm fluorescence (AID 1102); conditions: FGF10 binding, fluorescence 635 nm, higher = more signal
# Sequence of Fibroblast growth factor 10 (Homo sapiens) (O15520 whole entry, looked up): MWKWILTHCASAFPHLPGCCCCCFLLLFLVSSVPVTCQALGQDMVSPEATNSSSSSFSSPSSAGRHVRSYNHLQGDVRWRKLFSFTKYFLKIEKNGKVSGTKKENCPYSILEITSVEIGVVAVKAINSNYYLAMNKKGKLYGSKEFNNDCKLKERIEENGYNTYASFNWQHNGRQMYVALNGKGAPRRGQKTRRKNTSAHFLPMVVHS
# [6] = system: glycogen synthase kinase-3 (GSK3A per assay name; protocol says GSK3B); experiment: GSK3 binders on small-molecule microarrays, primary screen, biochemical, small-molecule microarray, 635 nm fluorescence, GSK3A (AID 1103); conditions: small-molecule microarray binding, fluorescence 635 nm; higher = more signal; note: the record names both GSK3A and GSK3B
# [7] = target: Epidermal growth factor receptor (Homo sapiens) (UniProt P00533); experiment: EGFR binders on small-molecule microarrays, primary screen, biochemical, small-molecule microarray, 635 nm fluorescence (AID 1104); conditions: EGFR binding, higher = more signal;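 note: score merges 667 nm emission intensity with spot signal to noise over triplicate slides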
# Sequence of Epidermal growth factor receptor (Homo sapiens) (P00533 whole entry, looked up): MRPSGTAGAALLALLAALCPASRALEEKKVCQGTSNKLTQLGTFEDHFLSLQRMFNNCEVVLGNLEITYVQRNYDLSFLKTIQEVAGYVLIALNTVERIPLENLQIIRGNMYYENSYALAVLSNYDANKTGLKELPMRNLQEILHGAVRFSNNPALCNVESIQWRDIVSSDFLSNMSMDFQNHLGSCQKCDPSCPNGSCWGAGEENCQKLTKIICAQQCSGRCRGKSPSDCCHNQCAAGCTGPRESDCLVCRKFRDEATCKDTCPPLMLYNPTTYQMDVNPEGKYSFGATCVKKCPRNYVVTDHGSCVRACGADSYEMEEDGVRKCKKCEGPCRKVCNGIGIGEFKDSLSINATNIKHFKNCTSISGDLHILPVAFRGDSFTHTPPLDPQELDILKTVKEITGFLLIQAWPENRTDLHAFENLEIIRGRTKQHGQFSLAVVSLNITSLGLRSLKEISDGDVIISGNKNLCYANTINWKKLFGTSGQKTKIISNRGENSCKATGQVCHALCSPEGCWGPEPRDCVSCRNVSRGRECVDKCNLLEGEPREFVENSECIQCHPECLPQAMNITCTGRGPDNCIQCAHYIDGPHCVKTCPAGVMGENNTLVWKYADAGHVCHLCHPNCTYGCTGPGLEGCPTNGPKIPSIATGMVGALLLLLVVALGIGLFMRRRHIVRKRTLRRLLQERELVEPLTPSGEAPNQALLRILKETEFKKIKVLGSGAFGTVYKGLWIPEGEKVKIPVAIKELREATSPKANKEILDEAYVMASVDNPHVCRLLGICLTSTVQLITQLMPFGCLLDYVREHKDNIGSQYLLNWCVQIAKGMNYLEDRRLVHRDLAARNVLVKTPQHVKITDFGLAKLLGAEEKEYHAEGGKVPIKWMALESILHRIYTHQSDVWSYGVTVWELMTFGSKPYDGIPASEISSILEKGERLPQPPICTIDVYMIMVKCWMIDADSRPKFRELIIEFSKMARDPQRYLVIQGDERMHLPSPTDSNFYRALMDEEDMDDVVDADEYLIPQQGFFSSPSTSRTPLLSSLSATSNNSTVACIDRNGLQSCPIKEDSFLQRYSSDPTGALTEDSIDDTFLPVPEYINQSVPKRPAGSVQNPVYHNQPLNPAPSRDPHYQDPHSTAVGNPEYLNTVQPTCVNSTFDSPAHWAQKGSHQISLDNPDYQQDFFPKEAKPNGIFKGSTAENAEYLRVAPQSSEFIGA
# [8] = target: Follistatin-related protein 3 (Homo sapiens) (UniProt O95633); experiment: FSTL3 binders on small-molecule microarrays, primary screen, biochemical, small-molecule microarray, 635 nm fluorescence (AID 1105); conditions: FSTL3 binding, higher = more signal;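 note: score merges emission near 667 nm and signal to noise per printed spot across three slides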
# Sequence of Follistatin-related protein 3 (Homo sapiens) (O95633 whole entry, looked up): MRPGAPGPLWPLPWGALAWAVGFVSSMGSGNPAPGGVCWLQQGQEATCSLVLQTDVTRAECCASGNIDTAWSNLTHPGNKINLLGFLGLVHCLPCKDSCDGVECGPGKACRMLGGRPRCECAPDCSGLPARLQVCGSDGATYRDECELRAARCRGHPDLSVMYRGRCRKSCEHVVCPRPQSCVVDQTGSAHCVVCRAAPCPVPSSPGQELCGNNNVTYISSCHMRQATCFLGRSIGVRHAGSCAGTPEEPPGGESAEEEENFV
# [9] = target: Dickkopf-related protein 1 (Homo sapiens) (UniProt O94907); experiment: DKK1 binders on small-molecule microarrays, primary screen, biochemical, small-molecule microarray, 635 nm fluorescence scan (AID 1106); conditions: DKK1 binding, higher = more signal;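 note: score merges emission near 667 nm with signal to noise over three replicate slides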
# Sequence of Dickkopf-related protein 1 (Homo sapiens) (O94907 whole entry, looked up): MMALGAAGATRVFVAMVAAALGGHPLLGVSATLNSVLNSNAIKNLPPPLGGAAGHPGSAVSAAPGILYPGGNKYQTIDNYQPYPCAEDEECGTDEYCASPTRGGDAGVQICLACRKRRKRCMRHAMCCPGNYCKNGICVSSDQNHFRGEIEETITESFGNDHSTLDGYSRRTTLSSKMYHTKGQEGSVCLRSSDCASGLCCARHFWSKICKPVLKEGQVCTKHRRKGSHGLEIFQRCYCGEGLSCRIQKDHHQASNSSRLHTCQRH
# [10] = system: Inhibin beta A chain (activin A); experiment: INHBA (activin A) binders on microarrays, primary screen, biochemical, small-molecule microarray, 635 nm fluorescence scan (AID 1107); conditions: small-molecule microarray binding, higher = more signal;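 note: mouse activin A protein probed at 4.33 µg/mL on printed slides; score merges bound-protein fluorescence near 667 nm with spot signal-to-noise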
SMILES,composite z-score [1],composite z-score [2],composite z-score [3],z-score [4],composite z-score [5],composite z-score [6],composite z-score [7],composite z-score [8],composite z-score [9],composite z-score [10]
CCOC(=O)[C@H](CC(C)C)NC(=O)CCC1CC(OC(=O)NCc2cccc3ccccc23)CC2(CCCC(COC(=O)NCCCN3CCCC3=O)O2)O1 (stereo not given in full),0.389,-0.171,-0.38,-0.406 (inactive),0.408,0.819,0.384,0.787,0.583,0.0612
CCO[C@H](c1cc(OC)cc([N+](=O)[O-])c1OC)[C@H](C)C=CCC(=O)OC,0.54,-0.295,-0.776,0.402 (inactive),0.0681,0.117,0.147,0.385,0.505,0.0666
COC(=O)CC=C[C@@H](C)[C@@H](C=NOC[C@H]1O[C@H](c2ccccc2)C=C[C@@H]1Oc1ccc(OC)cc1)OC,-0.67,-0.242,-0.212,-0.194 (inactive),0.268,-0.393,-0.587,0.173,-0.0407,0.807
C#CCCCON=C1C[C@@H](O)[C@@H](O)[C@@H]2[C@@H]3C(=O)N(c4ccc(F)cc4F)C(=O)[C@@H]3CC[C@@H]12,0.191,-0.19,-0.71,0.0714 (inactive),-0.0402,0.225,0.259,0.218,0.302,-0.263
CC(C)=CCCC(C)=CCON=C1C[C@@H](O)[C@@H](O)[C@@H]2[C@@H]3C(=O)N(c4ccc(F)cc4F)C(=O)[C@@H]3CC[C@H]12,0.176,-0.016,-0.428,-0.956 (inactive),0.0906,0.349,0.531,1.08,0.612,0.342
CC(C)(C)N1C(=O)[C@H]2[C@H]3[C@H](O)[C@H](O)CC(=NOCc4ccccc4)[C@H]3CC[C@H]2C1=O,0.0828,0.989,1.36,0.453 (inactive),0.0277,-0.399,-0.376,-0.663,-0.551,0.251
CC(CCN1CCCCc2nc(C)c(C)cc21)=NOC[C@@H](O)COCc1ccco1,1.19,-0.286,-1.58,0.44 (inactive),1.26,1.34,1.74,1.52,2,1.79
O=C(NN=C1C[C@@H](O)[C@@H](O)[C@@H]2[C@@H]3C(=O)N(C[C@@H]4CCCO4)C(=O)[C@@H]3CC[C@H]12)OCc1ccccc1,0.278,0.545,0.768,0.0311 (inactive),-0.132,-0.658,-0.0485,-0.281,-0.575,0.902
CCC(=O)[C@@]1(O)C(=O)N2C(=C3C(=O)OCC[C@@H]31)N(Cc1ccccc1)C(C)=C(C(=O)OC)[C@H]2c1ccccc1,0.413,-0.302,-0.624,0.501 (inactive),0.241,0.554,0.43,0.429,0.873,-0.0748
CC(C)=CCCC(C)=CCON=C1C[C@@H](O)[C@@H](O)[C@@H]2[C@@H]3C(=O)N(c4ccc(F)cc4F)C(=O)[C@@H]3CC[C@@H]12,0.476,-0.324,-0.497,-0.118 (inactive),0.601,-0.0599,0.628,0.806,0.926,1.04
COC(=O)[C@@H]1CC[C@H](C)[C@@H](c2ccc(C)cc2)N1C(=O)c1ccc(C=NOC[C@@H](C)[C@H](OCc2ccccc2)C(C)C)cc1,0.854,0.0975,-0.233,-1.12 (inactive),0.532,1.16,0.814,0.804,0.414,-0.182
CCOC(=O)CCN1C(=O)[C@H]2[C@H]3[C@H](O)[C@H](O)CC(=NOCc4ccccc4)[C@H]3CC[C@H]2C1=O,0.1,1.27,1.32,0.509 (inactive),-0.556,-0.395,0.193,-0.828,-1.06,0.288
COC(=O)[C@H](C)NC(=O)CCC1CC(OC(=O)NCCc2ccc(F)cc2)CC2(CCCC(COC(=O)NCc3cccc(C(F)(F)F)c3)O2)O1 (stereo not given in full),0.185,-0.528,-0.623,0.249 (inactive),0.951,0.359,0.873,1.31,1.41,0.0622
